Measured values reported in ChEMBL document CHEMBL1961873, “Compounds: GSK PKIS; Assays: Nanosyn kinase panel” (2012).

How the values were obtained:
[1] = target: Tyrosine-protein kinase CSK (Homo sapiens) (UniProt P41240); conditions: at 1 µM;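 further: each value is an averaged inhibition reading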
[2] = target: T1, Discoidin domain-containing receptor 2 (Homo sapiens) (UniProt Q16832); conditions: at 0.1 µM
T1 sequence (whole entry): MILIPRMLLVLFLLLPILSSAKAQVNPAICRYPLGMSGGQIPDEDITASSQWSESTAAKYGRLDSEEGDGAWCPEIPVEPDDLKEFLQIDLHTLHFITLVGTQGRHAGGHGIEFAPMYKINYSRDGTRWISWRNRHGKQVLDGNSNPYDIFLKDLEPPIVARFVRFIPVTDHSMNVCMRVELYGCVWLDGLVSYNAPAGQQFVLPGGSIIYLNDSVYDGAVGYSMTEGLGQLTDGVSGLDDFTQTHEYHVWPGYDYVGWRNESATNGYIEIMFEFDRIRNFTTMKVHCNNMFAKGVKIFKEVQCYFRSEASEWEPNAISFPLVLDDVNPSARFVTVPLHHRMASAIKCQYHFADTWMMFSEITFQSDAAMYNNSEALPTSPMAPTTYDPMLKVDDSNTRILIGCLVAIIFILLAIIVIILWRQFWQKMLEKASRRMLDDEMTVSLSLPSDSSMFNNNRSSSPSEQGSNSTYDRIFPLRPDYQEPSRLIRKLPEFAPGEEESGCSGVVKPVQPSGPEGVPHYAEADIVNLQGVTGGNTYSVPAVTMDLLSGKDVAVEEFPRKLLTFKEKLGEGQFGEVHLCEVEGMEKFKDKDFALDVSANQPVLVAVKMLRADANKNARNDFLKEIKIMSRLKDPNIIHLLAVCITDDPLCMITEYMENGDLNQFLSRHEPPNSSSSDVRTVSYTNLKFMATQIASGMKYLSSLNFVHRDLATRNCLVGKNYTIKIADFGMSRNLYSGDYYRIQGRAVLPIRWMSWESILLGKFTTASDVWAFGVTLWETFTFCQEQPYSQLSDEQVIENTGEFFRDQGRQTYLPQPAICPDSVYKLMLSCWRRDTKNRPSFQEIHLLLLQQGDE

[3] = target: T1, Discoidin domain-containing receptor 2 (Homo sapiens); conditions: at 1 µM
[4] = target: Epidermal growth factor receptor (Homo sapiens) (UniProt P00533); conditions: at 0.1 µM
Epidermal growth factor receptor (Homo sapiens), sequence (P00533 whole entry): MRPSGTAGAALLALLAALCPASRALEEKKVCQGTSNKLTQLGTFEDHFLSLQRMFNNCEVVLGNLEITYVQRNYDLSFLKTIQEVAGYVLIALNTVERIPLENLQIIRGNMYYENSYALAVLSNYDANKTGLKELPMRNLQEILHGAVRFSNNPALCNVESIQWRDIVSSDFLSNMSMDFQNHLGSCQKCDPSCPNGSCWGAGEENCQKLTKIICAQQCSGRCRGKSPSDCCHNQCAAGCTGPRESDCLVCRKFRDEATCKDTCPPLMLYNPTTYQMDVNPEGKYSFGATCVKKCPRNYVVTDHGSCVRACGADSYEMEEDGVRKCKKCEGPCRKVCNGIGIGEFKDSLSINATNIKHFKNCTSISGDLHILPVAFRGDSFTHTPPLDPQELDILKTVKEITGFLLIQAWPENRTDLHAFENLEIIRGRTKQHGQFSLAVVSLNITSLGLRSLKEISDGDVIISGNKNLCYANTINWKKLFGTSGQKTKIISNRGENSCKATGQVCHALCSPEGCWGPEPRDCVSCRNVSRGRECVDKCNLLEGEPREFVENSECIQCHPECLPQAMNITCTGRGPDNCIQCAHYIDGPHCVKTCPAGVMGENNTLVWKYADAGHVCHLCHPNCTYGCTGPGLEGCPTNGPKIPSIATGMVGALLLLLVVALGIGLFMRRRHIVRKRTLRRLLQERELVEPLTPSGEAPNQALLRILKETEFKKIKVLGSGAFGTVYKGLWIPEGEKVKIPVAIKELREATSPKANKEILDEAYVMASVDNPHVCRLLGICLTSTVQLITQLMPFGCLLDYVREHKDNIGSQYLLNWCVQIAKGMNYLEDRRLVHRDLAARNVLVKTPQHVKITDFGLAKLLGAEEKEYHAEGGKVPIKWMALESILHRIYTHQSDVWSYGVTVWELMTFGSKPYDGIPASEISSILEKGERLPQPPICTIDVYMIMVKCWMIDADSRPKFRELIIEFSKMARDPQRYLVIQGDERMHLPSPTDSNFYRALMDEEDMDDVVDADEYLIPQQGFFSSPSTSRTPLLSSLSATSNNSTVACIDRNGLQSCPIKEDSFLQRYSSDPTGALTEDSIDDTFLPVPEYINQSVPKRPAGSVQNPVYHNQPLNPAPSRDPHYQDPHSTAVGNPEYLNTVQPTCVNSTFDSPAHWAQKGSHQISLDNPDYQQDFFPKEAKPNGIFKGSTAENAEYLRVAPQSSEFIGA

[5] = target: Epidermal growth factor receptor (Homo sapiens) (UniProt P00533); conditions: at 1 µM
[6] = tested on: Epidermal growth factor receptor (Homo sapiens), P00533 [L858R]; conditions: at 0.1 µM
Epidermal growth factor receptor (Homo sapiens), P00533 [L858R], sequence (P00533 whole entry L858R): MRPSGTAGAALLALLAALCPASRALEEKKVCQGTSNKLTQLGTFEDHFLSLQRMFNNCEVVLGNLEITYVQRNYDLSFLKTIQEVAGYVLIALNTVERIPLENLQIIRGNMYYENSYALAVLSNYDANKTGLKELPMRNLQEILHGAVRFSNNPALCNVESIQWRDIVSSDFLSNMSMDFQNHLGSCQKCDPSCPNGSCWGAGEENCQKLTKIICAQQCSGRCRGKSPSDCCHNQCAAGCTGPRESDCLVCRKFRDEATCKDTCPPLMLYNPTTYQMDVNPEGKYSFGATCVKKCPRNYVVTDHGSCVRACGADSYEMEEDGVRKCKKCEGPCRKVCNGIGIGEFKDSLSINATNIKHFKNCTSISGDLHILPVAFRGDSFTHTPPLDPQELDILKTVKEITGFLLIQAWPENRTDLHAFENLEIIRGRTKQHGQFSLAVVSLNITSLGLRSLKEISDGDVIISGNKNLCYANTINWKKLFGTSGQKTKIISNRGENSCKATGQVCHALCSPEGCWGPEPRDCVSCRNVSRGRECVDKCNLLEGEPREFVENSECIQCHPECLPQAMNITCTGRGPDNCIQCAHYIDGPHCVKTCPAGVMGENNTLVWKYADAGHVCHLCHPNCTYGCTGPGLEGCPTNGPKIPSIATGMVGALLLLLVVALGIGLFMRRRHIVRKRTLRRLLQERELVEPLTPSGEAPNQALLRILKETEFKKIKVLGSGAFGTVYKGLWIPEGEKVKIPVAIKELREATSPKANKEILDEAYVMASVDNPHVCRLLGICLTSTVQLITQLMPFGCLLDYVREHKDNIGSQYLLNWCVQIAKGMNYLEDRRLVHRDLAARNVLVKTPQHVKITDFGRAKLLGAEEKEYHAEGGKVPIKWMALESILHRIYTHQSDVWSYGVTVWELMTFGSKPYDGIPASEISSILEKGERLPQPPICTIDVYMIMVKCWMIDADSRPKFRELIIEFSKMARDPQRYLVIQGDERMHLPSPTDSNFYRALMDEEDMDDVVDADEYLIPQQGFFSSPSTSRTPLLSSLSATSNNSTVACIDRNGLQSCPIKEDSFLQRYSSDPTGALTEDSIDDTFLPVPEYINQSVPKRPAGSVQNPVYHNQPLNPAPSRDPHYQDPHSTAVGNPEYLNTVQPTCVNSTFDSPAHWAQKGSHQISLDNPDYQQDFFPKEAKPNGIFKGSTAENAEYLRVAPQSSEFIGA

[7] = tested on: Epidermal growth factor receptor (Homo sapiens), P00533 [L858R]; conditions: at 1 µM
[8] = tested on: Epidermal growth factor receptor (Homo sapiens), P00533 [L861Q]; conditions: at 0.1 µM
[9] = tested on: Epidermal growth factor receptor (Homo sapiens), P00533 [L861Q]; conditions: at 1 µM
[10] = tested on: Epidermal growth factor receptor (Homo sapiens), P00533 [T790M]; conditions: at 0.1 µM
[11] = tested on: Epidermal growth factor receptor (Homo sapiens), P00533 [T790M]; conditions: at 1 µM
[12] = tested on: Epidermal growth factor receptor (Homo sapiens), P00533 [L858R,T790M]; conditions: at 0.1 µM
Epidermal growth factor receptor (Homo sapiens), P00533 [L858R,T790M], sequence (P00533 whole entry T790M/L858R, looked up): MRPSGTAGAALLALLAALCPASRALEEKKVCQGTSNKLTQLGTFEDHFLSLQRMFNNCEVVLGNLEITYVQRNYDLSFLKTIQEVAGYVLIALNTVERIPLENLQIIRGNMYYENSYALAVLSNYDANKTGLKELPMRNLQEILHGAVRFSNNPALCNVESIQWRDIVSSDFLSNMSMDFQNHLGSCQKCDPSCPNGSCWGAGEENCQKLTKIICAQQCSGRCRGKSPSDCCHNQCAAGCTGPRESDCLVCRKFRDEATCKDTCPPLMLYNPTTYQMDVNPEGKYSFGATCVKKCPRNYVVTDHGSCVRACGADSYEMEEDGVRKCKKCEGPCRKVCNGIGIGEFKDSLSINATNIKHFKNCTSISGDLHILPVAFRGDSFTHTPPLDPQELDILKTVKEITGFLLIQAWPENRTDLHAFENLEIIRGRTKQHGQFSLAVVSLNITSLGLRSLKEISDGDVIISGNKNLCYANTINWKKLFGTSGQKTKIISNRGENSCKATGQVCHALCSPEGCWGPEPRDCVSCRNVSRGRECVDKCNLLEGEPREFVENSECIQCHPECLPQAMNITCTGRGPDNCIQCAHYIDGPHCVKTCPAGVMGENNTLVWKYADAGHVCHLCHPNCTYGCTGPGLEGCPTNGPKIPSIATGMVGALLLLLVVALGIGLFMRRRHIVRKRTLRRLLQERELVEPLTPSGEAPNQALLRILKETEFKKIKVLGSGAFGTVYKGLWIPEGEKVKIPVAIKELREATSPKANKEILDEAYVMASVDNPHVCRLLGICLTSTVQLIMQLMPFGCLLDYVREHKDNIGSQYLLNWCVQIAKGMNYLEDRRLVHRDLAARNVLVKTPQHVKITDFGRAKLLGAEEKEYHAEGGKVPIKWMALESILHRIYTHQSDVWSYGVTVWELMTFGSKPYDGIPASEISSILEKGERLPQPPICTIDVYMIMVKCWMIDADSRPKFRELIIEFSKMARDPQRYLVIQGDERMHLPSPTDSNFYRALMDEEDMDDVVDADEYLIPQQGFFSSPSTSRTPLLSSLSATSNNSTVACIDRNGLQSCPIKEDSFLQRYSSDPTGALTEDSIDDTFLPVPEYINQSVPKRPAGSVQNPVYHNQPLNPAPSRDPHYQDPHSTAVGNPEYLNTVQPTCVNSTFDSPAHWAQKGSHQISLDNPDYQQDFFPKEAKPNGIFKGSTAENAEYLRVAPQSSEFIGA

[13] = tested on: Epidermal growth factor receptor (Homo sapiens), P00533 [L858R,T790M]; conditions: at 1 µM
[14] = target: Ephrin type-A receptor 2 (Homo sapiens) (UniProt P29317); conditions: at 0.1 µM
Ephrin type-A receptor 2 (Homo sapiens), sequence (P29317 whole entry): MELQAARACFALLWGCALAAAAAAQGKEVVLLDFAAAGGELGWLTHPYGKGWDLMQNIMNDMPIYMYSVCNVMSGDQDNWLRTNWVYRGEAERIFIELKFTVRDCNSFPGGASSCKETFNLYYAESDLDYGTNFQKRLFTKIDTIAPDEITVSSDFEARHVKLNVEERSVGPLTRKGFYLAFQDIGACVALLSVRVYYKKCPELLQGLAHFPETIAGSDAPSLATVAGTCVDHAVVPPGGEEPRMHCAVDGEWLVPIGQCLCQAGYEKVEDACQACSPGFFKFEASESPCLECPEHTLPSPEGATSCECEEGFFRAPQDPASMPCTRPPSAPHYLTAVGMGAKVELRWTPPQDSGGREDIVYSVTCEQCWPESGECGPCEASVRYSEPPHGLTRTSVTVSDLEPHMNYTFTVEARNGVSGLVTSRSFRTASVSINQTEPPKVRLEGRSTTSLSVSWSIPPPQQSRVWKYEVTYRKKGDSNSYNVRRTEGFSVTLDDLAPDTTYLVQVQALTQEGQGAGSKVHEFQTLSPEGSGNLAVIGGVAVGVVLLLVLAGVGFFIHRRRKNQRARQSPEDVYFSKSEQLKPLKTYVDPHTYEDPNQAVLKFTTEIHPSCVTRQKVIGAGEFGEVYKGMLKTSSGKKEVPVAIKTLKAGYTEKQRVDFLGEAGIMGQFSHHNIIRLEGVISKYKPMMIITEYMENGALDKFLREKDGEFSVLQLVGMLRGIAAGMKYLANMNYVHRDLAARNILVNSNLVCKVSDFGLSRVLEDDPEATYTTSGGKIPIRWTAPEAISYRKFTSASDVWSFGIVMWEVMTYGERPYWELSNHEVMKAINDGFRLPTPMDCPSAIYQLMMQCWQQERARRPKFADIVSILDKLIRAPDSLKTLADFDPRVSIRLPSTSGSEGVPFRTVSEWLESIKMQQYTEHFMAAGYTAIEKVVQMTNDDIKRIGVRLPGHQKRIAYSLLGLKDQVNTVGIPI

[15] = target: Ephrin type-A receptor 2 (Homo sapiens) (UniProt P29317); conditions: at 1 µM
[16] = target: T2, Ephrin type-A receptor 3 (Homo sapiens) (UniProt P29320); conditions: at 0.1 µM
T2 sequence (whole entry): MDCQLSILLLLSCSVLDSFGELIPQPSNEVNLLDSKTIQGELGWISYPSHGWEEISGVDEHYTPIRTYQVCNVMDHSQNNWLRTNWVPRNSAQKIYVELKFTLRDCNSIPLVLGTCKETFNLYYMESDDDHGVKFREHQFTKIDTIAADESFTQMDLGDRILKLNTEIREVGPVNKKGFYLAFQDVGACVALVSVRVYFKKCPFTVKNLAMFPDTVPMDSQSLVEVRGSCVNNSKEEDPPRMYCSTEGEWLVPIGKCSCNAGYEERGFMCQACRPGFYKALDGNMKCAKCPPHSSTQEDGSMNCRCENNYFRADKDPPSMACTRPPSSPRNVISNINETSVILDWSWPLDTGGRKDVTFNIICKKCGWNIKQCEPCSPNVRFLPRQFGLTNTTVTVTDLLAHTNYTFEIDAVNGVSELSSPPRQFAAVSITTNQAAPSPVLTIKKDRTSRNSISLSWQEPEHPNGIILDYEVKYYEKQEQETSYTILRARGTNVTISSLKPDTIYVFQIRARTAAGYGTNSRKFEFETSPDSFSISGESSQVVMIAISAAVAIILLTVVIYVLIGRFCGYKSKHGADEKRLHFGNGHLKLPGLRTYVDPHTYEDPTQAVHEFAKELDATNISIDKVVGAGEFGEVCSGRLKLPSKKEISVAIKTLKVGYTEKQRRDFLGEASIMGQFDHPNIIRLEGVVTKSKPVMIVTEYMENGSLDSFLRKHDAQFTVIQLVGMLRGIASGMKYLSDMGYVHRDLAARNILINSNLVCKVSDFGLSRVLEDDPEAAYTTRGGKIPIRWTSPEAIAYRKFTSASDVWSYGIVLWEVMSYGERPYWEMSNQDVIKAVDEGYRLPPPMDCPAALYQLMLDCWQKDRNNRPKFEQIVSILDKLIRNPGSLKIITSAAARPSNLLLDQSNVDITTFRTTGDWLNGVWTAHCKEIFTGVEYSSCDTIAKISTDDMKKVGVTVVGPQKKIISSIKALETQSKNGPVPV

[17] = target: T2, Ephrin type-A receptor 3 (Homo sapiens); conditions: at 1 µM
[18] = target: Ephrin type-A receptor 4 (Homo sapiens) (UniProt P54764); conditions: at 0.1 µM
[19] = target: Ephrin type-A receptor 4 (Homo sapiens) (UniProt P54764); conditions: at 1 µM
[20] = target: T3, Ephrin type-B receptor 2 (Homo sapiens) (UniProt P29323); conditions: at 0.1 µM;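 further: reported as mean inhibition of EPHB2, from the GSK PKIS dataset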
T3 sequence (whole entry): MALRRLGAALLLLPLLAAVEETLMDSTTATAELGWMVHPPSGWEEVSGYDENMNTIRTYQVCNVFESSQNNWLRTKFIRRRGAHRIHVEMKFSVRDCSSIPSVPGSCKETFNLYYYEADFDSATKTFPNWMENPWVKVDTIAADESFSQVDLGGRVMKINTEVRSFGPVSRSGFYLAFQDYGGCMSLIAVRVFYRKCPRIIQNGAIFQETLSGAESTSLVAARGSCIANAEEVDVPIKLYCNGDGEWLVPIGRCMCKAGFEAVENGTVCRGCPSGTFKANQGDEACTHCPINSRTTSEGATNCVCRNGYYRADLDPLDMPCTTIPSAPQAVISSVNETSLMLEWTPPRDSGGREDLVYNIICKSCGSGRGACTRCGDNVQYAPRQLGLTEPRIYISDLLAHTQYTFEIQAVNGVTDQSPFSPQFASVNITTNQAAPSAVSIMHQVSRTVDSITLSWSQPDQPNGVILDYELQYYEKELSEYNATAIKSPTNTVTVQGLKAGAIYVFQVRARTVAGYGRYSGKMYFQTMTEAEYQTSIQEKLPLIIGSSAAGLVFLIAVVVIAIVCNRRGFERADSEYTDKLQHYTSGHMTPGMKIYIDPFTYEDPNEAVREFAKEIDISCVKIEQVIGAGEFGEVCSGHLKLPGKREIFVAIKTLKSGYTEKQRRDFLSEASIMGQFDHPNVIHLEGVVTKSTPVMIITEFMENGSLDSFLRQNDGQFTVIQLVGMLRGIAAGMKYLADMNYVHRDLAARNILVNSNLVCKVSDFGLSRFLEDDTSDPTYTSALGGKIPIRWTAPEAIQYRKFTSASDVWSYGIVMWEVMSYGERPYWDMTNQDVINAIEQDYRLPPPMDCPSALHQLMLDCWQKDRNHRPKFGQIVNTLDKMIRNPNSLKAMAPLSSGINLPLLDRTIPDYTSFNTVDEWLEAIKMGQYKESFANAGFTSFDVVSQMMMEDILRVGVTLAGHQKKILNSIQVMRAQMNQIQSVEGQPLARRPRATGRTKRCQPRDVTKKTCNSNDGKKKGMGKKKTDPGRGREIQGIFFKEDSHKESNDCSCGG

Tyrosine-protein kinase CSK (Homo sapiens), sequence (P41240 2-450 limits assumed): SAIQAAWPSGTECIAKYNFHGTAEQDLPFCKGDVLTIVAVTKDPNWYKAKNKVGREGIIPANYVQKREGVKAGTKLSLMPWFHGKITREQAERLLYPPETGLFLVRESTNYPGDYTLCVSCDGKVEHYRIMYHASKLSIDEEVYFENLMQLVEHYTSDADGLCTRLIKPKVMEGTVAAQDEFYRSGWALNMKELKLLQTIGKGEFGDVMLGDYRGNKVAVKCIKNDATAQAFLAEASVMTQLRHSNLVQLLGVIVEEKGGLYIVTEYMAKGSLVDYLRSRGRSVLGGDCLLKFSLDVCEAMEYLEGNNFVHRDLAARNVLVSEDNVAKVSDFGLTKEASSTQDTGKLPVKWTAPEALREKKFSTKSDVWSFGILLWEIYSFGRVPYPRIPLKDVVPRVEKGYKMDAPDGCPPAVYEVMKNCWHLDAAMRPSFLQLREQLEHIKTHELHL

Row | Compound | inhibition [1] [%] | inhibition [2] [%] | inhibition [3] [%] | inhibition [4] [%] | inhibition [5] [%] | inhibition [6] [%] | inhibition [7] [%] | inhibition [8] [%] | inhibition [9] [%] | inhibition [10] [%] | inhibition [11] [%] | inhibition [12] [%] | inhibition [13] [%] | inhibition [14] [%] | inhibition [15] [%] | inhibition [16] [%] | inhibition [17] [%] | inhibition [18] [%] | inhibition [19] [%] | inhibition [20] [%]
1 | O=C1NC(=O)C(c2cccc(Cl)c2)=C1Nc1ccc(O)c(Cl)c1 | -5.59 | -1.25 | -1.13 | -0.21 | 1.12 | -2.01 | -0.47 | -0.43 | -0.33 | -0.72 | -0.85 | 0.92 | 0.61 | 0.74 | 1.32 | 0.53 | -2.04 | 1.17 | -8.81 | -3.19
2 | CNC(=O)c1cncc(/C=C/c2c(Cl)cccc2Cl)c1 | 10.6 | 3.42 | 21.2 | -0.54 | 0.79 | 0.61 | 14.2 | 2.27 | 4.01 | 1.23 | 0.83 | 0.18 | 3.2 | 0.35 | 17.3 | -0.5 | 5.3 | 7.99 | 43.6 | 10.3
3 | CS(=O)(=O)CCNCc1ccc(-c2ccc3ncnc(Nc4ccc(OCc5ccccc5)c(Cl)c4)c3c2)o1 | 5.6 | 3.48 | 9.08 | 82.5 | 85.6 | 61.7 | 93.6 | 52.9 | 87.6 | 2.68 | 17.8 | -1.01 | 2.45 | -2.92 | -2.31 | -2.51 | 1.66 | 1.26 | 9.95 | 5.36
4 | COC(=O)Nc1nc2cc(Oc3cccc(NC(=O)Nc4cc(C(F)(F)F)ccc4F)c3)ccc2[nH]1 | 2.36 | 13.2 | 68.6 | 0.87 | 1.45 | -1.54 | 1.41 | -1.86 | -4.32 | -1.19 | -1.93 | -3.25 | 3.44 | -2.35 | 3.83 | 0.48 | 2.56 | 1.63 | 14.2 | -0.54
5 | Nc1ncnc2occ(-c3ccc(NC(=O)Nc4cc(C(F)(F)F)cc(C(F)(F)F)c4)cc3)c12 | 20.6 | 67.7 | 84.4 | 0.56 | 0.39 | 1.34 | -2.77 | 2.29 | -2.09 | 1.48 | -2.28 | -1.98 | 0.18 | 7.28 | 42 | 6.5 | 14.6 | 8.44 | 44.5 | 22
6 | NS(=O)(=O)c1cccc(-c2ccc3c(NC(=O)C4CC4)n[nH]c3c2)c1 | -3.46 | -0.11 | -9.65 | 0.04 | 0.71 | -0.88 | -2.32 | 1.67 | -0.49 | -1.44 | -1.45 | -1.29 | 3.22 | -4.33 | -3.03 | -5.8 | -2.02 | -5.25 | -5.49 | -1.84
7 | CCn1c(-c2nonc2N)nc2c(C#CC(C)(C)O)nc(CN3CCCC3)cc21 | -4.12 | 1.3 | 5.64 | 1.34 | 1.12 | -0.22 | -1.48 | -1.77 | -4.01 | -2.21 | -1.46 | -1.08 | 0.28 | -1.52 | -2.75 | -2.69 | 1.11 | -7.89 | -5.06 | -4.91
